# Assay results reported in the supplement of paper PMC11732987, “Enantioselective OTUD7B fragment discovery through chemoproteomics screening and high-throughput optimisation” (Communications Chemistry, 2025).
# Values without a mark were called inactive.
# How the values were obtained:
# Assay in all cases: log2 ratio of Biotin-Ahx-Ub-VS probe labelling (fragment/DMSO); higher = less target engagement (more negative = stronger competition), active = hit call of the paper (q ≤ 0.05, log2 ratio ≤ -1)
# Settings in all cases: compound concentration: 200 uM; treatment time: 3 h
# ALG13 = target: T1, ALG13 (UniProt Q9NP73)
# T1 sequence (whole entry): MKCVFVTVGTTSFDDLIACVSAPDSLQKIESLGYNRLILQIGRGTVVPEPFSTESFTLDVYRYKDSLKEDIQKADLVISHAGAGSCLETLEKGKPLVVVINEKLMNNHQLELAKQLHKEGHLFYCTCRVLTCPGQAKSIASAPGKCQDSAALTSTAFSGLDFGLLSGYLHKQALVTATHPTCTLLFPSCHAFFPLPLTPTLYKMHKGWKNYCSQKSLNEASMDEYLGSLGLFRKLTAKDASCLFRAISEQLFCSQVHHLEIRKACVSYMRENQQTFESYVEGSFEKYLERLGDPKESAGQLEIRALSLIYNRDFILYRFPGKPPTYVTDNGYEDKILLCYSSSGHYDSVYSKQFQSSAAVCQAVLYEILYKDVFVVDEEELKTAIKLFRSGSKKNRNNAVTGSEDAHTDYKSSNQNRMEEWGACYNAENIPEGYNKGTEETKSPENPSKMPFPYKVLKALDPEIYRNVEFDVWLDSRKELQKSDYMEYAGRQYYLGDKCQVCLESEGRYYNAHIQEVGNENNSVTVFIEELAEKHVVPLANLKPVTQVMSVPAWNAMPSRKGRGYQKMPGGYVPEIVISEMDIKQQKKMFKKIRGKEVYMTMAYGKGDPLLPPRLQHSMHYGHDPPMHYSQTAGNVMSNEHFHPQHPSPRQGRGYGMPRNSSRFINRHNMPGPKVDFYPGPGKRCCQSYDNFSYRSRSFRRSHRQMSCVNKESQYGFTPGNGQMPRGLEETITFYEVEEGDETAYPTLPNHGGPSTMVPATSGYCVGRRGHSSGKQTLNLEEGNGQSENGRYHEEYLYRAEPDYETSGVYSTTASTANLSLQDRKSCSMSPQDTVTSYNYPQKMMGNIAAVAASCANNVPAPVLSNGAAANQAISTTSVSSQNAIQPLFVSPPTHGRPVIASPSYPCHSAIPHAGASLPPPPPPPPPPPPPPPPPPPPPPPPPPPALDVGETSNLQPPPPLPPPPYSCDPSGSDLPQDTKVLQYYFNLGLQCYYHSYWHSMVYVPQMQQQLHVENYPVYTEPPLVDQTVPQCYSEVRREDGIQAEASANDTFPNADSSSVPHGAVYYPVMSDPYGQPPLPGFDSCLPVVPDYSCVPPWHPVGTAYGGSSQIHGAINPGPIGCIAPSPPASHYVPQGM
# Summary of the method: (§1)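 Fragment (200 µM) or vehicle was incubated for 3 h with triplicate HEK293T lysate samples of 495 µg, which were then treated with Biotin-Ahx-Ub-VS at 0.5 µM final for 1 h. Labelled DUBs were enriched on NeutrAvidin, digested with LysC and trypsin, and analysed by diaPASEF LC-MS/MS. Values are average log2 fragment/vehicle ratios from an unpaired t-test on global-median-normalised Spectronaut label-free quantities, using proteins with ≥2 unique peptides.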
# ATXN3 = ATXN3 (UniProt P54252)
# ATXN3, sequence (P54252 whole entry): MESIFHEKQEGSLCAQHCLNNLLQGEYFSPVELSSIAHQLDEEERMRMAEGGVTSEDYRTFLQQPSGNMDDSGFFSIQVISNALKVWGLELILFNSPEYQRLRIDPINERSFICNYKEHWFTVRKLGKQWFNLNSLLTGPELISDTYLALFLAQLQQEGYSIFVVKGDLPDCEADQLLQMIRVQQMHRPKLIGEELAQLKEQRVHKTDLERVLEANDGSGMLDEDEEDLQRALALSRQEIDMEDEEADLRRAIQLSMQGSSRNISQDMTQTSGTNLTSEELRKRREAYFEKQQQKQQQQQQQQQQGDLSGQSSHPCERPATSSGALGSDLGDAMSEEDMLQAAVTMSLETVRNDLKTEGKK
# Summary of the method: as §1
# BAP1 = target: T2, BAP1 (UniProt Q92560)
# T2 sequence (whole entry): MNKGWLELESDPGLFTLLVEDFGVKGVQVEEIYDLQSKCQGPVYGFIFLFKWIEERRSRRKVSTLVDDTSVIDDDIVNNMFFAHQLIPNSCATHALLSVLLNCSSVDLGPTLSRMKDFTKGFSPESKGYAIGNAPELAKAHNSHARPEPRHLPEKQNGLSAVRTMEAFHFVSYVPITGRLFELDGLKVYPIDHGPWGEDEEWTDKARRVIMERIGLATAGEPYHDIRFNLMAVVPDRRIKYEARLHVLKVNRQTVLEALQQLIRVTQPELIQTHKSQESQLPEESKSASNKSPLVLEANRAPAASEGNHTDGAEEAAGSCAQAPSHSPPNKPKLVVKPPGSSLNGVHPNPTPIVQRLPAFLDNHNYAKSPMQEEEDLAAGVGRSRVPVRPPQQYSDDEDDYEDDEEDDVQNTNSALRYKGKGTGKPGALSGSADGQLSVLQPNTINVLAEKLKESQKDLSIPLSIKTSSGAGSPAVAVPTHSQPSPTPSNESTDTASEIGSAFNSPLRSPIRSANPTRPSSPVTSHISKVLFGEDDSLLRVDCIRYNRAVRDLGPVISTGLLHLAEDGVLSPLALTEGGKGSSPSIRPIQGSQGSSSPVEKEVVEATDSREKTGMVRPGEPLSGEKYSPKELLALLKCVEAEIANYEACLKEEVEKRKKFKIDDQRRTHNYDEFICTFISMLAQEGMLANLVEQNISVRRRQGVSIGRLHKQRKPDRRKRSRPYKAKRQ
# Summary of the method: as §1
# EIF3F = EIF3F (UniProt O00303)
# EIF3F, sequence (O00303 whole entry): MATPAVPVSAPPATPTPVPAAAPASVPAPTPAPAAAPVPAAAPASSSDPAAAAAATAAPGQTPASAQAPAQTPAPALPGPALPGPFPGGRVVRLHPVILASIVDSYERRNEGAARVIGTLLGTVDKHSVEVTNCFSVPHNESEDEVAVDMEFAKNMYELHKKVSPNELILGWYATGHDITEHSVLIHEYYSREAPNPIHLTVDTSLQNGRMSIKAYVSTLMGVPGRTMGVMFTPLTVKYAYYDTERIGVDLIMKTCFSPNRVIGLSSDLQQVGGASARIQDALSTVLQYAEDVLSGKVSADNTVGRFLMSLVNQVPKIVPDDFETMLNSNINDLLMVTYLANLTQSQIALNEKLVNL
# Summary of the method: as §1
# EIF3H = EIF3H (UniProt O15372)
# EIF3H, sequence (O15372 whole entry): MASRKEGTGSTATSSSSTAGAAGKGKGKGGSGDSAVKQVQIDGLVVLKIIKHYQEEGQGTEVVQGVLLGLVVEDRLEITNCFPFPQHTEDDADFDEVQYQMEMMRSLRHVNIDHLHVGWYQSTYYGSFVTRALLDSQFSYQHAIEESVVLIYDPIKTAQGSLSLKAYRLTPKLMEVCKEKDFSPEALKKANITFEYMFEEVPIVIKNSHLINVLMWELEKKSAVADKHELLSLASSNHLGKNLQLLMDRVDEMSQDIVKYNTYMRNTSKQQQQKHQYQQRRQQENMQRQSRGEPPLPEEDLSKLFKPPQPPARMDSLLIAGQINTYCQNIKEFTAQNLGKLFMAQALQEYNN
# Summary of the method: as §1
# FAM105A = target: T3, FAM105A (UniProt Q9NUU6)
# T3 sequence (whole entry): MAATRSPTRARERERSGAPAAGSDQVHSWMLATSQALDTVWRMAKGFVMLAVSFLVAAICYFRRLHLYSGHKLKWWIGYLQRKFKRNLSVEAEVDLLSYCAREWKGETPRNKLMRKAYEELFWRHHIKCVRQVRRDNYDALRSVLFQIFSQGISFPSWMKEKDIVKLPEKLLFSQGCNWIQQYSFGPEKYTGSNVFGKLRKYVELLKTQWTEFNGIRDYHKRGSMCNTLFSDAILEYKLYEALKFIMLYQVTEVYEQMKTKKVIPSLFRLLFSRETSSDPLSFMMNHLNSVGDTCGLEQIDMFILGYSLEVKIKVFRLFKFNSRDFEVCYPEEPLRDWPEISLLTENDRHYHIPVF
# Summary of the method: as §1
# OTUB1 = OTUB1 (UniProt Q96FW1)
# OTUB1, sequence (Q96FW1 whole entry): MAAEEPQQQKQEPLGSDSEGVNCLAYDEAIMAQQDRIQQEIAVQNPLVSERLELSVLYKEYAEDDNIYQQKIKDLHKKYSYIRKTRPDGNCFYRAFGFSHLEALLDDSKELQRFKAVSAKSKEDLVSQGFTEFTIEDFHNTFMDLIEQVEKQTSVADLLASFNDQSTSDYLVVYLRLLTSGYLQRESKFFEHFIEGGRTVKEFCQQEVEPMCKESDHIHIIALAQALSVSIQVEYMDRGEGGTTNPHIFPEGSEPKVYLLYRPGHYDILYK
# Summary of the method: as §1
# OTUD4 = target: T4, OTUD4 (UniProt Q01804)
# T4 sequence (whole entry): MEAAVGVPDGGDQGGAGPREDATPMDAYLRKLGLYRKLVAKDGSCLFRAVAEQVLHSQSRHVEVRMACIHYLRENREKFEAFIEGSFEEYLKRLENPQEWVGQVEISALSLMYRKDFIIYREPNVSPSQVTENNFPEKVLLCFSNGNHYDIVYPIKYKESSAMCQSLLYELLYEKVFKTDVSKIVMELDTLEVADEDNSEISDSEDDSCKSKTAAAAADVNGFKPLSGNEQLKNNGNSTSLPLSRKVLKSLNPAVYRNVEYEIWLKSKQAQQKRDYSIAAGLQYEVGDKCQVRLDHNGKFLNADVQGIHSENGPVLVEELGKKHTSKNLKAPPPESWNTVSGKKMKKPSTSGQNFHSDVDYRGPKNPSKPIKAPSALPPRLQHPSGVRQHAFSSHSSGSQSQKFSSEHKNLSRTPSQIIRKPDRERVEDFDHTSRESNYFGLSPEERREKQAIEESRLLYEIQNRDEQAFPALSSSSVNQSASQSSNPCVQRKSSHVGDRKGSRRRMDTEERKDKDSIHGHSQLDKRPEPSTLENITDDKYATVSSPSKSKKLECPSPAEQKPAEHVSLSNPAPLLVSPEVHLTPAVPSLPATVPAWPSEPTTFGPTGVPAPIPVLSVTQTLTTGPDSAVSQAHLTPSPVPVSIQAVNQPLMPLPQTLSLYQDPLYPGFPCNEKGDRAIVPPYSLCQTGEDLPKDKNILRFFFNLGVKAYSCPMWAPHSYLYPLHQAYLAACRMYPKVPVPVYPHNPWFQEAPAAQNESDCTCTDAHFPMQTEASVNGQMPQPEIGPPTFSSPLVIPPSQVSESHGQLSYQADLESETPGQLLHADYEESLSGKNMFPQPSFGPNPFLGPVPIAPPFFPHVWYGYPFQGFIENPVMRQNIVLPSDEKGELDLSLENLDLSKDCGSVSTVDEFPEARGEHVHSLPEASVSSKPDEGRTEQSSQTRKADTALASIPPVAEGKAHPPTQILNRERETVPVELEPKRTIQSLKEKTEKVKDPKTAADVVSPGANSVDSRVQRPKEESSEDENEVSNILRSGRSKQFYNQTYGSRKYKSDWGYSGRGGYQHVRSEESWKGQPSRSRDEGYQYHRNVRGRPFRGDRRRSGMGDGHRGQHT
# Summary of the method: as §1
# OTUD5 = target: T5, OTUD5 (UniProt Q96G74)
# T5 sequence (whole entry): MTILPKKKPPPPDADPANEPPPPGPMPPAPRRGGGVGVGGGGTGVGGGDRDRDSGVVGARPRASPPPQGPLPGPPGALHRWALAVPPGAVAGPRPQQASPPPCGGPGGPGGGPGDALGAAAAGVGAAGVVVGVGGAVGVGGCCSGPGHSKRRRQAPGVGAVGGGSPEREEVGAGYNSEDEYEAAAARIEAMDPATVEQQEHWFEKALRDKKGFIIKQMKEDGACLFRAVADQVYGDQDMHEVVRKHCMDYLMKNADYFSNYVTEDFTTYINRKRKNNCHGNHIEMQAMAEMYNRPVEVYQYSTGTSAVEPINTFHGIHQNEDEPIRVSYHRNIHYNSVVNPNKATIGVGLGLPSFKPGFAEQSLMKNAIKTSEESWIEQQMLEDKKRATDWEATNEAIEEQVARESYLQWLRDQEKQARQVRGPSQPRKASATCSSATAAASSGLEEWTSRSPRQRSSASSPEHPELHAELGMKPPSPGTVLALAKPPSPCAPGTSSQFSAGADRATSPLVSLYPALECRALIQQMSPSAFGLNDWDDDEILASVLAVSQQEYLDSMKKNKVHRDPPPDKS
# Summary of the method: as §1
compound,measurement,setting,value
Cl.O=C(CCl)NCc1cc2c(nc1O)CCCC2,log2 ratio of Biotin-Ahx-Ub-VS probe labelling,ALG13,-0.00624
same,log2 ratio of Biotin-Ahx-Ub-VS probe labelling,ATXN3,-0.358
same,log2 ratio of Biotin-Ahx-Ub-VS probe labelling,BAP1,-1.87 (active)
same,log2 ratio of Biotin-Ahx-Ub-VS probe labelling,EIF3F,0.116
same,log2 ratio of Biotin-Ahx-Ub-VS probe labelling,EIF3H,0.0749
same,log2 ratio of Biotin-Ahx-Ub-VS probe labelling,FAM105A,0.13
same,log2 ratio of Biotin-Ahx-Ub-VS probe labelling,OTUB1,-0.044
same,log2 ratio of Biotin-Ahx-Ub-VS probe labelling,OTUD4,-0.437
same,log2 ratio of Biotin-Ahx-Ub-VS probe labelling,OTUD5,-0.468
